Laboratory results reported in PubChem BioAssay (EPA / NIEHS).
Active and inactive are the calls of the source. Rule for the calls: active = hit-call score of the fitted dose curve at least 0.9, where 1 is the maximum; inactive = score below 0.9.

Test: APR_HepG2_MitoticArrest_24hr: Apredica 24-hour HepG2 Assay for Mitotic Arrest (AID 2282910)
Settings: high-content imaging, actives raise or lower the signal
Protocol: APR_HepG2_24hr is a cell-based, multiplexed-readout assay that uses HepG2, a human liver cell line, with measurements taken at 24 hours after chemical dosing in a 384-well plate.APR_HepG2_MitoticArrest_24hr is one of 10 assay component(s) measured or calculated from the APR_HepG2_24hr assay. It is designed to make measurements of cell phenotype, a form of morphology reporter, as detected with fluorescence intensity signals by HCS Fluorescent Imaging technology.Data from the assay component APR_HepG2_MitoticArrest_24hr was analyzed into 1 assay endpoint. This assay endpoint, APR_HepG2_MitoticArrest_24hr, was analyzed with bidirectional fitting relative to DMSO as the negative control and baseline of activity. Using a type of morphology reporter, measures of protein for gain or loss-of-signal activity can be used to understand the signaling at the pathway-level as they relate to the gene . Furthermore, this assay endpoint can be referred to as a primary readout, because this assay has produced multiple assay endpoints where this one serves a signaling function. To generalize the intended target to other relatable targets, this assay endpoint is annotated to the cell cycle intended target family, where the subfamily is arrest.
Cells were treated with dimethyl sulfoxide (DMSO) as a solvent control at a final concentration of 0.5% v/v or with compounds in DMSO with a resulting final DMSO concentration of 0.5% v/v. Compound treatment was done at concentrations of 0.39, 0.78, 1.56, 3.12, 6.24, 12.5, 25, 50, 100, and 200 uM in duplicate on each plate. Cells were treated with compounds for 1, 24, or 72 hr. Carbonyl […] m-chloro-phenylhydrazone (CCCP) and taxol were used as positive controls for mitochondrial function and cytoskeletal stability, respectively; DMSO served as the negative control for this experiment. Cells were fixed by the direct addition of 50 uL formaldehyde in Hank's Balanced Salt Solution (HBSS) to a final concentration of 3.7%. After incubation in the fixation medium for 30 min at room temperature (293-298 K), cells were rinsed twice with HBSS and treated with cell permeabilization buffer (16 uL of 0.5% Triton X-100) for 10 min at room temperature (293-298 K) before labeling. For mitochondrial membrane potential and mitochondrial measurements, pre-fixed cells were incubated with 50 uL of MitoTracker Red CMXRos (Invitrogen) at a concentration of 250 nM for 30 min before fixation. In the remaining cases, post-fixed cells were labeled by incubation with a multiplexed mixture of primary antibodies in HBSS for 60 min at room temperature (293-298 K) to detect immunoreactivity of c-Jun (1:500), phospho-histone H3 (1:100), phospho-histone H2A.x (1:200), p53 (1:400), alpha-tubulin (1:200) and Hoechst 33342 (2 ug/mL). Cells were labeled for multiplexed imaging on two separate plates: a) Hoechst 33342, MitoTracker Red, phospho-histone H3, and alpha-tubulin, and b) Hoechst 33342, phospho-histone H2A.x, and c-Jun. A final rinse with HBSS (50 uL) was performed before analysis. The primary and secondary antibodies for the proteins were phospho-histone H3 (rabbit anti-phospho-histone H3 and FITC-donkey anti-rabbit IgG), phospho-histone H2A.x (mouse anti-phospho-histone H2A.x and FITC-donkey anti-mouse IgG), c-Jun (rabbit anti-phospho-c-Jun and Cy3-donkey anti-rabbit IgG), p53 (sheep anti-p53 and Cy5-donkey anti-sheep IgG), alpha-tubulin (mouse anti-alpha-tubulin and Cy5-donkey anti-mouse IgG). These antibodies are available as the CellCiphr HepG2 assay kit (Millipore).Digital images of each well were captured using a Cellomics ArrayScan VTI (Thermo Scientific Cellomics) (0.8 NA objective, 0.63x optical coupler, and XF-93 filter set) at 20x magnification. The images were acquired using the autofocus feature of the ArrayScan instrument, which entails the following steps. First, the camera focuses on channel 1 (Hoechst 33342), where nuclei are identified. Second, a Z offset of 1 um is used for capturing mitochondria (MitoTracker Red). […]

outcome, inactive:
CCCCC(CC)COC(=O)CCCCCCCC(=O)OCC(CC)CCCC (stereo not given)
CCc1nc(N)nc(N)c1-c1ccc(Cl)cc1
CC(=O)CC(c1ccccc1)c1c(O)c2ccccc2oc1=O (stereo not given)
CC(C)NCC(O)c1ccc(O)c(O)c1 (stereo not given)
COC(=O)CCC(=O)OC
O=C1O[C@H]([C@H](O)CO)C(O)=C1O
CCCCC(CC)CO (stereo not given)
CC(=O)[C@@]1(O)CC[C@H]2[C@@H]3CCC4=CC(=O)CC[C@]4(C)[C@H]3CC[C@@]21C
CC(=O)OCC(COC(C)=O)OC(C)=O
CC(=O)S[C@H](C(=O)N[C@H]1Cc2ccccc2[C@H]2CCC[C@@H](C(=O)O)N2C1=O)C(C)C
Cc1cc(SC2=C(O)C[C@@](CCc3ccc(N)cc3)(C(C)C)OC2=O)c(C(C)(C)C)cc1CO
O=C(O)CC(O)(CC(=O)O)C(=O)O
CCCCCCC(C=O)=Cc1ccccc1
O=C1CCCCC1
COC(=O)CCCC(=O)OC
O=C(Oc1ccccc1)c1cccc(C(=O)Oc2ccccc2)c1
CC(C)OC(=O)C(C)(C)Oc1ccc(C(=O)c2ccc(Cl)cc2)cc1
CS(=O)(=O)c1ccc([C@@H](C[C@H]2CCC(=O)C2)C(=O)Nc2cnccn2)cc1Cl
C=CCCCCCCCCCCCC
CC1(C)C(=O)NC(=O)N1CO
COc1ccc(C(=O)Nc2nc3ccccc3c(NCc3ccccc3)c2C#N)cc1
O=NO
OCC(CO)n1cnc(-c2ccc(F)cc2)c1-c1ccnc(Oc2ccccc2)n1
CCCCCCCCCC[N+](C)(C)[O-]
O=Cc1ccccc1C=O
Cn1cnc2c1c(=O)[nH]c(=O)n2C
CCCCCCC(CCCCCCCCCCC(=O)OCC(COC(C)=O)OC(C)=O)OC(C)=O (stereo not given)
O=C1NC(=O)C(c2ccccc2)(c2ccccc2)N1
CCCCc1nc2cccnc2n1Cc1ccc(-c2ccccc2-c2nnn[nH]2)cc1
CC(C)c1cccc(C(C)C)c1
CC(C)c1cccc(C(C)C)c1NC(=O)NS(=O)(=O)c1cc(C(C)(C)O)co1
Cc1c(C)c2c(c(C)c1O)CCC(C)(COc1ccc(CC3SC(=O)NC3=O)cc1)O2 (stereo not given)
c1ccc2occc2c1

AC50, active:
CN(C)C(=O)NC1(c2ccccc2)CCN(CCC[C@]2(c3ccc(Cl)c(Cl)c3)CCCN(C(=O)c3ccccc3)C2)CC1 16.3 µM
COC(=O)[C@H]1[C@H]2C[C@@H]3c4[nH]c5cc(OC)ccc5c4CCN3C[C@H]2C[C@@H](OC(=O)c2cc(OC)c(OC)c(OC)c2)[C@@H]1OC 31.1 µM
Cc1ccc(-c2cc(C(F)(F)F)nn2-c2ccc(S(N)(=O)=O)cc2)cc1 53.2 µM
CSc1ccc(Oc2ccc(S(N)(=O)=O)cc2CN(C)C)cc1C 88.9 µM
COc1ccc(OC(F)(F)F)cc1CN[C@H]1CCCN[C@H]1c1ccccc1 39.5 µM
CCCCC(CC)COP(=O)(OCC(CC)CCCC)OCC(CC)CCCC (stereo not given) 48.2 µM
Cc1ccc(C(C)(C)C)c(O)c1 106 µM
